In PubChem BioAssay (NCATS):
Inconclusive results are not listed. The source made the active and inactive calls. Calls come from the whole dose curve; as a rule, active = well fitted inhibition curve with a large enough effect; inconclusive = small, poorly fitted or top-dose-only effect; inactive = flat fitted curve, though single readings scatter.

Key:
[1] = tested on: PC26; test: qHTS profiling for inhibitors of Plasmodium falciparum proliferation (AID 504749);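 note: 0% = DMSO vehicle and full inhibition = artemisinin control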; details: P. falciparum in erythrocytes, SYBR Green DNA, 72 h; series mostly up to 28.7 µM
How it was run: (§1)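 Infected RBCs, 0.3% parasitemia/2.5% Hct final; cpd 72 h, 37 C, 5% CO2; lysis buffer with saponin/triton/SYBR Green I, o/n RT dark; FI 485/535; norm. to artemisinin (0.29 uM) and DMSO.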

[2] = tested on: PC49; test: as above; details: P. falciparum in erythrocytes, SYBR Green DNA, 72 h; series mostly up to 28.7 µM
How it was run: as §1

[3] = tested on: SC27B; test: as above; details: P. falciparum in erythrocytes, SYBR Green DNA, 72 h; series mostly up to 28.7 µM
How it was run: as §1

[4] = tested on: TAB109; test: as above; details: P. falciparum in erythrocytes, SYBR Green DNA, 72 h; series mostly up to 28.7 µM
How it was run: as §1

[5] = tested on: TAB113; test: as above; details: P. falciparum in erythrocytes, SYBR Green DNA, 72 h; series mostly up to 28.7 µM
How it was run: as §1

[6] = tested on: TAB165; test: as above; details: P. falciparum in erythrocytes, SYBR Green DNA, 72 h; series mostly up to 28.7 µM
How it was run: as §1

[7] = tested on: W2; test: as above; details: P. falciparum in erythrocytes, SYBR Green DNA, 72 h; series mostly up to 28.7 µM
How it was run: as §1

[8] = tested on: CRL-7250; test: Cytotoxic Profiling of Annotated Libraries Using Quantitative High-Throughput Screening (AID 1296008); details: Five cell lines viability, CellTiter-Glo ATP luminescence, 48-72 h; hits give low values; for max response: % is set by controls: 0 for no effect and ±100 for the full control effect
How it was run: (§2)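 Cytotoxicity was measured as CellTiter-Glo ATP luminescence, read after 10 min at room temperature. Compound treatment of the cells lasted 48 or 72 hr at 37 degrees Celsius in a qHTS format.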

[9] = tested on: HEK293; test: as above; details: Five cell lines viability, CellTiter-Glo ATP luminescence, 48-72 h; hits give low values
How it was run: as §2

[10] = tested on: HaCat; test: as above; details: Five cell lines viability, CellTiter-Glo ATP luminescence, 48-72 h; hits give low values
How it was run: as §2

[11] = tested on: KB-3-1; test: as above; details: Five cell lines viability, CellTiter-Glo ATP luminescence, 48-72 h, hits give low values
How it was run: as §2

[12] = tested on: NIH3T3; test: as above; details: Five cell lines viability, CellTiter-Glo ATP luminescence, 48-72 h; hits give low values
How it was run: as §2

[13] = tested on: HACAT; test: qHTS assay to identify novel small-molecules to repurpose for Merkel cell carcinoma treatment (AID 1296009); details: MCC and control cell lines, CellTiter-Glo viability, 72 h; at 44.8 µM (top of the series) unless noted
How it was run: (§3)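 72 hr, 37 degree celsius; NPC 8-pt / MIPE 11-pt dose response; compound pinned in DMSO; CellTiter-Glo, 10 min RT, luminescence; normalized to no-cell and DMSO controls.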

[14] = tested on: MCC-13; test: as above; details: MCC and control cell lines, CellTiter-Glo viability, 72 h; series mostly up to 46 µM
How it was run: as §3

[15] = tested on: MCC-26; test: as above; details: MCC and control cell lines, CellTiter-Glo viability, 72 h; series mostly up to 46 µM
How it was run: as §3

[16] = tested on: MKL-1; test: as above; details: MCC and control cell lines, CellTiter-Glo viability, 72 h; series mostly up to 46 µM
How it was run: as §3

[17] = tested on: MKL-2; test: as above; details: MCC and control cell lines, CellTiter-Glo viability, 72 h; series mostly up to 46 µM
How it was run: as §3

[18] = tested on: NIH3T3; test: as above; details: MCC and control cell lines, CellTiter-Glo viability, 72 h; at 44.8 µM (top of the series) unless noted
How it was run: as §3

[19] = tested on: UISO; test: as above; details: MCC and control cell lines, CellTiter-Glo viability, 72 h; series mostly up to 46 µM
How it was run: as §3

[20] = tested on: HEK293T; test: as above; details: MCC and control cell lines, CellTiter-Glo viability, 72 h; at 44.8 µM (top of the series) unless noted
How it was run: as §3
Note: nearly all actives have a fitted effect of over 60% in size.

Cc1c(NC(=O)c2cccnc2)c(=O)n(-c2ccccc2)n1C
inactive: Potency [1] | Potency [2] | Potency [3] | Potency [4] | Potency [5] | Potency [6] | Potency [7] | max response [8] -9.05% | max response [9] 0.504% | outcome [10] | max response [11] -0.639% | outcome [12] | outcome [13] | outcome [14] | outcome [15] | outcome [16] | outcome [17] | outcome [18] | outcome [19]

NC(N)=NS(=O)(=O)c1ccc(N)cc1
inactive: Potency [1] | Potency [2] | Potency [3] | Potency [4] | Potency [5] | Potency [6] | Potency [7] | outcome [8] | max response [9] -6.28% | outcome [10] | max response [11] 15.5% | outcome [12] | outcome [13] | outcome [14] | outcome [15] | outcome [16] | outcome [17] | outcome [18] | outcome [19]

CC(CSC(=O)c1ccccc1)C(=O)N1C[C@@H](Sc2ccccc2)C[C@H]1C(=O)O (some centres not stated)
inactive: Potency [1] | Potency [2] | Potency [3] | Potency [4] | Potency [5] | Potency [6] | Potency [7] | max response [8] -5.72% | outcome [9] | outcome [10] | max response [11] -11.1% | max response [12] -0.681% | outcome [13] inactive [at 17.4 µM] | outcome [20] inactive [at 17.4 µM] | outcome [14] | outcome [15] | outcome [16] | outcome [17] | outcome [19]

CN1CCCN=C1COC(=O)C(O)(c1ccccc1)C1CCCCC1 (configuration not stated)
inactive: Potency [1] | Potency [2] | Potency [3] | Potency [4] | Potency [5] | Potency [6] | Potency [7] | max response [8] -8.2% | max response [9] -8.47% | outcome [10] | max response [11] -13.9% | outcome [12] | outcome [13] | outcome [14] | outcome [15] | outcome [16] | outcome [17] | outcome [18] | outcome [19]

C[n+]1ccccc1/C=N/O
inactive: max response [8] -2.33% | max response [9] -5.72% | outcome [10] | max response [11] -1.46% | outcome [12] | outcome [13] | outcome [14] | outcome [15] | outcome [16] | outcome [17] | outcome [18] | outcome [19]

Cc1cccc(C(=O)O)c1O
inactive: Potency [1] | Potency [2] | Potency [3] | Potency [4] | Potency [5] | Potency [6] | Potency [7] | max response [8] -0.667% | max response [9] -2.23% | outcome [10] | max response [11] 2.2% | outcome [12] | outcome [13] | outcome [14] | outcome [15] | outcome [16] | outcome [17] | outcome [18] | outcome [19]

Nc1ncnc2c1ncn2[C@@H]1O[C@H](COP(=O)(O)O)[C@@H](O)[C@H]1O
inactive: Potency [1] | Potency [3] | Potency [4] | Potency [5] | Potency [6] | Potency [7] | outcome [8] | outcome [9] | outcome [10] | max response [11] -9.67% | max response [12] 4.32% | outcome [13] | outcome [20] | outcome [14] | outcome [15] | outcome [16] | outcome [17] | outcome [19]

CCCNC(C)C(=O)Nc1c(C)csc1C(=O)OC (configuration not stated)
inactive: outcome [8] | max response [9] -4.55% | outcome [10] | max response [11] -16.9% | outcome [12] | outcome [13] | outcome [14] | outcome [15] | outcome [16] | outcome [17] | outcome [18] | outcome [19]

O=C(O)Cn1c(C(=O)Nc2nc(-c3ccccc3Cl)cs2)cc2ccccc21
inactive: Potency [1] | Potency [2] | Potency [3] | Potency [4] | Potency [5] | Potency [6] | Potency [7] | outcome [8] | max response [9] -5.16% | outcome [10] | max response [11] -7.98% | outcome [12] | outcome [13] | outcome [14] | outcome [15] | outcome [16] | outcome [17] | outcome [18] | outcome [19]

NC(=O)N[C@@H](CCC(=O)O)C(=O)O
inactive: outcome [8] | max response [9] -4.43% | outcome [10] | max response [11] -19.7% | outcome [12] | outcome [13] | outcome [14] | outcome [15] | outcome [16] | outcome [17] | outcome [18] | outcome [19]

O=C(O)c1cc(=O)c2ccccc2o1
inactive: Potency [1] | Potency [2] | Potency [3] | Potency [4] | Potency [5] | Potency [6] | max response [8] 2.58% | max response [9] -0.978% | outcome [10] | max response [11] -5.78% | outcome [12] | outcome [13] | outcome [14] | outcome [15] | outcome [16] | outcome [17] | outcome [18] | outcome [19]

CN1C(=O)CC(c2ccccc2)C1=O (configuration not stated)
inactive: max response [8] 1.89% | max response [9] -5.41% | outcome [10] | max response [11] 0.936% | outcome [12] | outcome [13] | outcome [14] | outcome [15] | outcome [16] | outcome [17] | outcome [18] | outcome [19]

COc1nccnc1NS(=O)(=O)c1ccc(N)cc1
inactive: Potency [1] | Potency [2] | Potency [3] | Potency [4] | Potency [5] | Potency [6] | Potency [7] | max response [8] 3.15% | max response [9] 4.9% | outcome [10] | max response [11] -12% | outcome [12] | outcome [13] | outcome [14] | outcome [15] | outcome [16] | outcome [17] | outcome [18] | outcome [19]
